Data taken from PubChem BioAssay (NCATS).
Records with an inconclusive call do not appear. Unmarked numbers belong to inactive results. Activity calls are given as the source filed them. Calls come from the whole dose curve; as a rule, active = well fitted cell-killing curve with a large enough effect; inconclusive = small, poorly fitted or top-dose-only effect, or effect the other way; inactive = flat fitted curve, though single readings scatter. Where a SMILES comes first, the peptide text is derived from it. [ ]: non-standard residue; d: D form. pGlu = O=C1CC[C@@H](C(=O)O)N1

System: Tov-21-G
Assay: Primary qHTS to identify gynecologic anti-cancer compounds using libraries of approved drugs and bioactive compounds (AID 1345084); note: nearly all actives have a fitted effect of over 55% in size
Settings: Gynecologic cancer cell panel viability, ATPlite luminescence, 48 h; series mostly up to 57.5 µM; activity change, negative = cytotoxicity: at the top concentration
In short: (§1)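 48 h compound exposure at 37 C, 5% CO2; five-point qHTS. ATPlite luminescence readout of cell ATP.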
% is set by controls: 0 for no effect and ±100 for the full control effect; potency is the fitted concentration of half-maximal effect.

Point of comparison: `CCCCOCCOC(=O)c1cccnc1`, “activity change, negative = cytotoxicity” value -0.451%. Against it:
- CN1CC(=O)N2[C@H](c3ccc4c(c3)OCO4)c3[nH]c4ccccc4c3C[C@@H]2C1=O — lower, -2.51%
- COc1ccc2cc(C=O)ccc2c1 — lower, -3.47%
- COC(=O)C1=CO[C@@H](O)[C@@H]2C(CO)=CC[C@H]12 — lower, -5.81%
- CCOC(=O)CN1CCCC1=O — higher, -0.439%
- CC1(C)O[C@@H]2C[C@H]3[C@@H]4C[C@H](F)C5=CC(=O)C=C[C@]5(C)[C@@]4(F)[C@@H](O)C[C@]3(C)[C@]2(C(=O)CO)O1 — lower, -3.34%
- Cc1[nH]cnc1-c1ccc(Cl)cc1 — higher, 3.41%
- OC1(c2ccccc2)CCNCC1 — lower, -8.17%
- CC(=O)N[C@@H](CO)C(=O)N[C@@H](CC(=O)O)C(=O)N[C@@H](CCCCN)C(=O)N1CCC[C@H]1C(=O)O (Ac-SDKP-OH) — higher, 1.88%
- CCOC(=O)c1cc(=O)c2c(OCC(COc3cccc4oc(C(=O)OCC)cc(=O)c34)OC(=O)[C@@H](N)CCCCN)cccc2o1 — higher, 2.27%
- C/C(=C(/OCCOc1ccc(Cl)cc1)c1ccc(Cl)cc1Cl)n1ccnc1 — lower, -3.19%
- O=C(c1cc(O)c(O)c(O)c1)c1ccc(O)c(O)c1O — higher, 8.56%
- CCOC(=O)Oc1ccc(CCNC(=O)[C@H](CCSC)NC(C)=O)cc1OC(=O)OCC — higher, 2.95%
- CCOCCn1c(C2CCN(CCc3ccc(C(C)(C)C(=O)O)cc3)CC2)nc2ccccc21 — higher, 5.32%
- Cc1ccc(CCn2c3c(c4cc(Cl)ccc42)CN(C)CC3)cn1 — lower, -2.85%
- O=C1NC(c2ccccc2)(c2ccccc2)C(=O)N1COP(=O)(O)O — higher, 0.0917%
- CCCC(=O)O[C@]1(C(=O)CC)CC[C@H]2[C@@H]3CCC4=CC(=O)CC[C@]4(C)[C@H]3[C@@H](O)C[C@@]21C — lower, -0.892%
- CCNC(=O)[C@@H]1CCCN1C(=O)[C@H](CCCN=C(N)N)NC(=O)[C@H](CC(C)C)NC(=O)CNC(=O)[C@H](Cc1ccc(O)cc1)NC(=O)[C@H](CO)NC(=O)[C@H](Cc1c[nH]c2ccccc12)NC(=O)[C@H](Cc1cnc[nH]1)NC(=O)[C@@H]1CCC(=O)N1 ([pGlu]HWSYGLRP-NHEt) — higher, 0.588%
- CC(=O)c1cc2ccccc2s1 — higher, 1.34%
- Fc1ccc(C(c2ccc(F)cc2)N2CCNCC2)cc1 — higher, 1.38%
- CN(C)CCN(Cc1ccsc1)c1ccccn1 — higher, 1.47%
- COc1ccc(OC(=O)N(CC(=O)O)Cc2ccc(OCCc3nc(-c4ccccc4)oc3C)cc2)cc1 — higher, 0.943%
- CN(C)CCN1CCN(c2cccc(Cl)c2)C1=O — higher, 1.35%
- Cc1oc(-c2ccccc2)nc1CCC(=O)c1ccc(CC2SC(=O)NC2=O)cc1 (stereo not given) — higher, 2.11%
- COC(=O)c1cc(S(N)(=O)=O)ccc1OC — higher, 5.27%
- Nc1ncnc2c1ncn2Cc1c(F)cccc1Cl — lower, -1.06%
- O=C1c2ccccc2CCc2ccccc21 — lower, -1.7%
- CC(C)C[C@@H]1[C@H](c2ccccc2)OC(=O)N1CCCN1CCCCCC1 — lower, -1.15%
- CC(C)(C)c1ccc(C(=O)CCCCl)cc1 — lower, -14.6%
- CC(Oc1c(Cl)cccc1Cl)C1=NCCN1 (stereo not given) — lower, -5.08%
- CC(=O)N1CCN(c2ccc(O)cc2)CC1 — lower, -5.69%
- O=C1Nc2cc(Cl)ccc2Oc2ccccc21 — lower, -2.69%
- Cc1ccc(C(=O)C(=O)O)cc1C — higher, 0.633%
- Cc1ccc2c(Cl)cc(Cl)c(O)c2n1 — lower, -1.18%
- CN1Cc2cc(C(=O)N3CCC(C4CCNCC4)CC3)ccc2N[C@@H](CC(=O)O)C1=O — higher, 4.99%
- O=C(O)Cn1c(=O)n(Cc2ccc(Br)cc2F)c(=O)c2ccc(Cl)cc21 — lower, -1.17%
- COC(=O)/C=C(/C)N — higher, 3.87%
- CC(C)(C)NCC(O)COc1ccccc1OCC1CCCO1 (stereo not given) — lower, -1.91%

With `NCC[C@H](O)C(=O)N[C@@H]1C[C@H](N)[C@@H](O[C@H]2O[C@H](CN)[C@@H](O)[C@H](O)[C@@H]2O)[C@H](O)[C@@H]1O[C@H]1O[C@H](CO)[C@@H](O)[C@H](N)[C@@H]1O` the activity change, negative = cytotoxicity was 7.33% [at 0.462 µM].

With `Cc1nc(N)nc(N)c1-c1ccc(Cl)c(Cl)c1` the Potency was 0.794 µM (active).

System: Tov112D
Assay: as above
Settings: Gynecologic cancer cell panel viability, ATPlite luminescence, 48 h; series mostly up to 57.5 µM; activity change, negative = cytotoxicity: at the top concentration
In short: as §1

Point of comparison: `COC(=O)C1=CO[C@@H](O)[C@@H]2C(CO)=CC[C@H]12`, “activity change, negative = cytotoxicity” value -0.588%. Against it:
- CN1CC(=O)N2[C@H](c3ccc4c(c3)OCO4)c3[nH]c4ccccc4c3C[C@@H]2C1=O — higher, 3.98%
- COc1ccc2cc(C=O)ccc2c1 — lower, -3.7%
- CCOC(=O)CN1CCCC1=O — higher, 9.14%
- CC1(C)O[C@@H]2C[C@H]3[C@@H]4C[C@H](F)C5=CC(=O)C=C[C@]5(C)[C@@]4(F)[C@@H](O)C[C@]3(C)[C@]2(C(=O)CO)O1 — lower, -3.12%
- Cc1[nH]cnc1-c1ccc(Cl)cc1 — lower, -2.17%
- OC1(c2ccccc2)CCNCC1 — lower, -0.905%
- CC(=O)N[C@@H](CO)C(=O)N[C@@H](CC(=O)O)C(=O)N[C@@H](CCCCN)C(=O)N1CCC[C@H]1C(=O)O (Ac-SDKP-OH) — higher, 12.8%
- CCOC(=O)c1cc(=O)c2c(OCC(COc3cccc4oc(C(=O)OCC)cc(=O)c34)OC(=O)[C@@H](N)CCCCN)cccc2o1 — higher, 18%
- C/C(=C(/OCCOc1ccc(Cl)cc1)c1ccc(Cl)cc1Cl)n1ccnc1 — lower, -0.992%
- O=C(c1cc(O)c(O)c(O)c1)c1ccc(O)c(O)c1O — lower, -9.16%
- CCOC(=O)Oc1ccc(CCNC(=O)[C@H](CCSC)NC(C)=O)cc1OC(=O)OCC — lower, -2.18%
- CCOCCn1c(C2CCN(CCc3ccc(C(C)(C)C(=O)O)cc3)CC2)nc2ccccc21 — higher, 5.42%
- Cc1ccc(CCn2c3c(c4cc(Cl)ccc42)CN(C)CC3)cn1 — lower, -16.9%
- O=C1NC(c2ccccc2)(c2ccccc2)C(=O)N1COP(=O)(O)O — higher, 7.98%
- CCCC(=O)O[C@]1(C(=O)CC)CC[C@H]2[C@@H]3CCC4=CC(=O)CC[C@]4(C)[C@H]3[C@@H](O)C[C@@]21C — lower, -1.22%
- CCNC(=O)[C@@H]1CCCN1C(=O)[C@H](CCCN=C(N)N)NC(=O)[C@H](CC(C)C)NC(=O)CNC(=O)[C@H](Cc1ccc(O)cc1)NC(=O)[C@H](CO)NC(=O)[C@H](Cc1c[nH]c2ccccc12)NC(=O)[C@H](Cc1cnc[nH]1)NC(=O)[C@@H]1CCC(=O)N1 ([pGlu]HWSYGLRP-NHEt) — lower, -4.73%
- CC(=O)c1cc2ccccc2s1 — higher, 3.65%
- Fc1ccc(C(c2ccc(F)cc2)N2CCNCC2)cc1 — higher, 2.83%
- CN(C)CCN(Cc1ccsc1)c1ccccn1 — lower, -3.01%
- COc1ccc(OC(=O)N(CC(=O)O)Cc2ccc(OCCc3nc(-c4ccccc4)oc3C)cc2)cc1 — lower, -1.1%
- CN(C)CCN1CCN(c2cccc(Cl)c2)C1=O — higher, 8.24%
- Cc1oc(-c2ccccc2)nc1CCC(=O)c1ccc(CC2SC(=O)NC2=O)cc1 (stereo not given) — higher, 4.34%
- COC(=O)c1cc(S(N)(=O)=O)ccc1OC — higher, 4.75%
- Nc1ncnc2c1ncn2Cc1c(F)cccc1Cl — higher, 9.02%
- O=C1c2ccccc2CCc2ccccc21 — higher, 6.1%
- CC(C)C[C@@H]1[C@H](c2ccccc2)OC(=O)N1CCCN1CCCCCC1 — lower, -2.46%
- CC(C)(C)c1ccc(C(=O)CCCCl)cc1 — lower, -6.89%
- CC(Oc1c(Cl)cccc1Cl)C1=NCCN1 (stereo not given) — lower, -2.62%
- CC(=O)N1CCN(c2ccc(O)cc2)CC1 — higher, 24.6%
- O=C1Nc2cc(Cl)ccc2Oc2ccccc21 — higher, 6.21%
- Cc1ccc(C(=O)C(=O)O)cc1C — higher, 1.45%
- Cc1ccc2c(Cl)cc(Cl)c(O)c2n1 — higher, 0.0582%
- CCCCOCCOC(=O)c1cccnc1 — higher, 1.45%
- CN1Cc2cc(C(=O)N3CCC(C4CCNCC4)CC3)ccc2N[C@@H](CC(=O)O)C1=O — higher, 5.52%
- O=C(O)Cn1c(=O)n(Cc2ccc(Br)cc2F)c(=O)c2ccc(Cl)cc21 — higher, 9.14%
- COC(=O)/C=C(/C)N — higher, 4.59%
- CC(C)(C)NCC(O)COc1ccccc1OCC1CCCO1 (stereo not given) — higher, 7.58%

In the case of `NCC[C@H](O)C(=O)N[C@@H]1C[C@H](N)[C@@H](O[C@H]2O[C@H](CN)[C@@H](O)[C@H](O)[C@@H]2O)[C@H](O)[C@@H]1O[C@H]1O[C@H](CO)[C@@H](O)[C@H](N)[C@@H]1O`, the activity change, negative = cytotoxicity is reported as 1.97% [at 0.462 µM].

For `Cc1nc(N)nc(N)c1-c1ccc(Cl)c(Cl)c1`, the Potency was 3.55 µM (active).
